Measured values: article PMC5540273 (PLoS ONE, 2017)

Assays:
Settings in all cases: concentration: 1 μM, replicates: in singlicate; n = 1
LKB1 = test system: T1, LKB1
T1 construct: gene STK11

LOK = test system: T2, LOK
T2 construct: gene STK10

LRRK2 = test system: LRRK2
LTK = test system: LTK
LYN = test system: LYN
LZK = test system: T3, LZK
T3 construct: gene MAP3K13

MAK = test system: MAK
MAP3K15 = test system: MAP3K15
MAP3K1 = test system: MAP3K1
MAP3K2 = test system: MAP3K2
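Also: KINOMEscan kinase panel screen.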

Structure (SMILES) | %Inh (LKB1) [%] | %Inh (LOK) [%] | %Inh (LRRK2) [%] | %Inh (LTK) [%] | %Inh (LYN) [%] | %Inh (LZK) [%] | %Inh (MAK) [%] | %Inh (MAP3K15) [%] | %Inh (MAP3K1) [%] | %Inh (MAP3K2) [%]
Clc1cc(Nc2ncnc3cc[nH]c23)ccc1OCc1ccccn1 | 10 | 30 | 0 | 14 | 15 | 0 | 42 | 46 | 7 | 2
CC(C)N1CCC(n2cnc(-c3ccc(F)cc3)c2-c2ccnc(N)n2)CC1 [SB-223132] | 0 | 0 | 28 | 2 | 22 | 0 | 0 | 0 | 0 | 0
O=c1cc(N2CCOCC2)nc2n(Cc3cccc(Cl)c3)ccn12 [GSK2296823] | 0 | 0 | 35 | 0 | 0 | 0 | 0 | 11 | 6 | 8
O=C(c1ccc(-c2cc(-c3c[nH]nc3-c3ccccn3)ccn2)cc1)N1CCCC1 [GW792479] | 0 | 0 | 10 | 0 | 0 | 0 | 0 | 0 | 0 | 0
CC(C)(C)OC(=O)NC1CCCN(c2cc(-c3ccc4c(N)n[nH]c4c3)nc(N)n2)C1 (centres unmarked) [GSK2286096] | 0 | 0 | 0 | 0 | 0 | 0 | 17 | 0 | 10 | 0
